Results filed as inconclusive are left out. Where a call stands in place of a potency, no number is given. A number with no mark means an inactive call. Active and inactive are the calls of the source. Calls follow the shape of the dose curve; as a rule, active = well fitted cell-killing curve with a large enough effect in the repeat runs; inconclusive = weak or mixed curves, or effect the other way; inactive = flat fitted curve, though single readings scatter.
Assay: qHTS RealTime-Glo MT Cell Viability Assay in HEK293 cells - 32 hour (AID 1224868); also: nearly all actives have a fitted effect of over 50% in size; as to activity change, negative = cytotoxic: top concentration of the series differs between compounds
Settings: RealTime-Glo luminescence; series mostly up to 76.8 µM
Excerpt: National Center for Advancing Translational Sciences [NCATS]
NIH Chemical Genomics Center [NCGC]
U.S. Environmental Protection Agency [EPA]
National Institutes of Environmental Health Sciences [NIEHS]
National Toxicology Program [NTP]
U.S. Food and Drug Administration [FDA]
Measure of cell viability is critical in the cell-base assay. Analysis of cell viability is necessary for the characterization of cell responses to cytotoxic drugs and environmental stress. A RealTime-Glo MT Cell Viability Assay to monitor cell viability in real time of continues cell culture during 40 hours of compound treatment was used to screen Tox21 10K library compounds in Hek293 cells. The RealTime-Glo MT Cell Viability Assay is a nonlytic, homogeneous, bioluminescent method to measure cell viability in real time using a simple, plate-based method. The assay involves adding NanoLuc luciferase and a cell-permeant prosubstrate to cells in culture. Viable cells reduce the proprietary prosubstrate to generate a substrate for NanoLuc luciferase. This substrate diffuses from cells into the surrounding culture medium, where it is rapidly used by the NanoLuc Enzyme to produce a luminescent signal. The signal correlates with the number of viable cells, making the assay well suited for cytotoxicity studies.
Tox21 Assay Protocol Summary:
The mixture of Hek293 cell suspension and reagents were dispensed at 600cells/6 ul/well in 1536-well tissue culture treated black solid bottom plates using a Multidrop dispenser. After the assay plates were incubated at a 37 C/5% CO2 incubator for 5 hours, 23 nL of compounds dissolved in DMSO, positive and negative controls was transferred to the assay plate by a pintool work station. The plates were incubated at 37 C for 40 hours. The luminescence intensity were measured at 0h, 8h, 16h, 24h, 32h and 40h time points using ViewLux plate reader during compound treatment.
In the case of `COc1cc2c(cc1OC)[C@@H]1CC(=O)[C@@H](CC(C)C)CN1CC2`, the Potency was “inactive”. For `COC(=O)c1ccccc1C(=O)c1ccc(OCCN2CCCCC2)cc1`, the Potency was “inactive”. For `O=C(c1ccc(O)cc1)c1ccc(O)c(O)c1O`, the Potency was “inactive”. With `CCN(C)C(=O)Oc1cccc([C@H](C)N(C)C)c1` the Potency was “inactive”. For `CC1(C)S[C@@H]2[C@H](N=CN3CCCCCC3)C(=O)N2[C@H]1C(=O)O`, the Potency was “inactive”. In the case of `C=C(C)C(=O)OCC(C)(C)COC(=O)C(=C)C`, the Potency was “inactive”. For `CNC(=O)[C@H]1O[C@@H](n2cnc3c(NCc4cc(Cl)ccc4OCc4cc(C)no4)ncnc32)[C@H](O)[C@@H]1N`, the Potency was “inactive”. With `O=C(NCCc1c[nH]c2ccccc12)c1cccnc1` the Potency was “inactive”. With `CC(C)C[C@H](NC(=O)CNC(=O)[C@H](Cc1ccc(O)cc1)NC(=O)[C@H](CO)NC(=O)[C@H](Cc1c[nH]c2ccccc12)NC(=O)[C@H](Cc1cnc[nH]1)NC(=O)[C@@H]1CCC(=O)N1)C(=O)N[C@@H](CCCN=C(N)N)C(=O)N1CCC[C@H]1C(=O)NCC(N)=O` (stereo in doubt) the Potency was “inactive”. With `C=CC(OCC)OCC` the Potency was “inactive”. In the case of `OC[C@H](Cc1cccc(O)c1)[C@H](CO)Cc1cccc(O)c1`, the Potency was “inactive”. With `CC1=C(C(=O)O)N2C(=O)[C@@H](NC(=O)[C@H](N)c3ccc(O)cc3)[C@H]2SC1` the Potency was “inactive”. In the case of `COc1cc2c(cc1OC)C(=O)CC2`, the Potency was “inactive”. In the case of `Cc1ccsc1/C=C/C1=NCCCN1C`, the Potency was “inactive”. With `CCCCOCCOC(=O)COc1nc(Cl)c(Cl)cc1Cl` the Potency was “inactive”. In the case of `O=C(OCC1(COC(=O)c2cccnc2)CCCC(COC(=O)c2cccnc2)(COC(=O)c2cccnc2)C1O)c1cccnc1`, the Potency was “inactive”. In the case of `On1nnc2ccccc21`, the Potency was “inactive”. In the case of `COc1cc(NS(=O)(=O)c2ccc(N)cc2)nc(OC)n1`, the Potency was “inactive”. With `O=C(NCC(O)CO)c1c(I)c(C(=O)NCC(O)CO)c(I)c(N(CCO)C(=O)CO)c1I` (stereo not given) the Potency was “inactive”. With `CN(C)c1ccc(C=O)cc1` the Potency was “inactive”. In the case of `CC[C@H](C)C(=O)O[C@H]1C[C@H](O)C=C2C=C[C@H](C)[C@H](CC[C@@H](O)C[C@@H](O)CC(=O)O)[C@H]21`, the Potency was “inactive”. For `Oc1ccccc1-c1nnco1`, the Potency was “inactive”. With `CCCCCCCCC1CCC(=O)O1` (stereo not given) the Potency was “inactive”. For `Brc1ccc(-c2ccccc2)cc1`, the Potency was “inactive”. In the case of `C=C(C)C(=O)OCCN(CC)CC`, the Potency was “inactive”. For `O=C(OCC(COC(=O)c1cccnc1)(COC(=O)c1cccnc1)COC(=O)c1cccnc1)c1cccnc1`, the Potency was “inactive”. In the case of `CC(C)(C)c1nnc(NS(=O)(=O)c2ccc(N)cc2)s1`, the Potency was “inactive”. For `CNS(=O)(=O)CCc1ccc2[nH]cc(C3CCN(C)CC3)c2c1`, the Potency was “inactive”. In the case of `ClCCCl`, the Potency was “inactive”. With `CC(=O)N[C@@H](CCC(=O)O)C(=O)O` the Potency was “inactive”. With `CC(C)OC(=O)CCCCC(=O)OC(C)C` the Potency was “inactive”. For `O=C(OCc1ccccc1)C(=O)OCc1ccccc1`, the Potency was “inactive”. With `c1ccc2c(c1)ccc1c3ccccc3ccc21` the Potency was “inactive”. In the case of `COc1ccc(OC)c(Cl)c1`, the Potency was “inactive”. With `CC(C)NCC(O)COc1ccc(COCCOC(C)C)cc1` (stereo not given) the Potency was “inactive”. With `O=C(CCN1CCN(CCO)CC1)N1c2ccccc2Sc2ccc(C(F)(F)F)cc21` the Potency was “inactive”. With `Nc1ccc(S(=O)(=O)Nc2ccc(Cl)nn2)cc1` the Potency was “inactive”. For `CCCCCCOc1ccccc1C(N)=O`, the Potency was 16.9 µM (active). For `CC(C)c1ccc2cc(C(C)C)ccc2c1`, the Potency was “inactive”. `N[C@@H](COP(=O)(O)O)C(=O)O` gave an activity change, negative = cytotoxic of 2.67% [at 15.8 µM].

Reference: PubChem BioAssay (Tox21)
Potency is read from the fitted curve at half-maximal effect.
